This note sets out measurements from the OligoGym collection.
Further: reference of the scale not given here.

The first experiment has as its target C7orf11. Briefly: pooled miR-30 sensor sort-seq; sequence = guide strand. The settings on record: shRNA.
TAATTATCCAATCAAAGTCATC displayed a sensor-assay potency score (higher = more potent) of -1.65.

TCTAATATCAACAATACCTGAT: the sensor-assay potency score (higher = more potent) is 0.0324.

On to ATATCCACTACAGATACTGGTT, for which the sensor-assay potency score (higher = more potent) is -0.708.

For the sequence TTTGAGTATTGCTGTATTGTTG, the sensor-assay potency score (higher = more potent) is -0.804.

TTTTTTCTCTAACACGCCCTGA returned a sensor-assay potency score (higher = more potent) of -0.403.

In turn, TTTTTCTCTAACACGCCCTGAT came in with a sensor-assay potency score (higher = more potent) of 0.0567.

In turn, TTGGCTTATATCCACTACAGAT came in with a sensor-assay potency score (higher = more potent) of -1.16.

On to TTCTTTTTTCTCTAACACGCCC, for which the sensor-assay potency score (higher = more potent) is -0.504.

For the sequence TTGAGTATTGCTGTATTGTTGG, the sensor-assay potency score (higher = more potent) was -0.097.

TCCAACTCATTAGACATTCTTT returned a sensor-assay potency score (higher = more potent) of -1.12.

The sequence TTATATCCACTACAGATACTGG yielded a sensor-assay potency score (higher = more potent) of -1.05.

TAAATGTTGCAAGTTATCCTAC: the sensor-assay potency score (higher = more potent) was 0.0898.

A further experiment has as its target C7orf47. The experiment is described as above. Conditions: shRNA.
In the case of TGGAGATTCATAAAATAGCGTT, the sensor-assay potency score (higher = more potent) is -0.725.

On to TGGGTCACACAAGATGGTCATG, for which the sensor-assay potency score (higher = more potent) was -1.71.

TAGCGTTTCTGGGTCACACAAG: the sensor-assay potency score (higher = more potent) is -0.834.

Turning to TAAAATAGCGTTTCTGGGTCAC, the sensor-assay potency score (higher = more potent) was found to be 0.138.

The sequence TCATAAAATAGCGTTTCTGGGT had a sensor-assay potency score (higher = more potent) of -0.72.

On to TCACACAAGATGGTCATGTCTG, for which the sensor-assay potency score (higher = more potent) was -0.315.

The sequence ATTCATAAAATAGCGTTTCTGG registered a sensor-assay potency score (higher = more potent) of -0.587.

The sequence TTTCTGGGTCACACAAGATGGT yielded a sensor-assay potency score (higher = more potent) of -1.07.

With AAGATGGTCATGTCTGGCCCAG, the sensor-assay potency score (higher = more potent) is -1.42.

Regarding TTCTGGGTCACACAAGATGGTC, the sensor-assay potency score (higher = more potent) is -1.8.

In the case of TAACACAAAAATACGAACTAGC, the sensor-assay potency score (higher = more potent) is 0.2.

TAGTTTAACACAAAAATACGAA yielded a sensor-assay potency score (higher = more potent) of -0.764.

The target of the next experiment is C7orf69. The description is as above. The settings on record: shRNA.
In turn, TTTGATAGTTTGACAAAACTTG displayed a sensor-assay potency score (higher = more potent) of -0.171.

TTTGCTCTGCATTTGATAGTTT returned a sensor-assay potency score (higher = more potent) of -0.51.

Regarding TGATAGTTTGACAAAACTTGTA, the sensor-assay potency score (higher = more potent) is -0.512.

Turning to AAGTCCAGAGTTAAGAACCAGC, the sensor-assay potency score (higher = more potent) is -0.81.

The sequence TTGTAGAGAAGTCCAGAGTTAA displayed a sensor-assay potency score (higher = more potent) of -1.47.

The sequence TTCAGCTCTCCTATCCGTGCAA showed a sensor-assay potency score (higher = more potent) of 0.252.

Sequence TTGATAGTTTGACAAAACTTGT had a sensor-assay potency score (higher = more potent) of -1.4.

As to TTGCTCTGCATTTGATAGTTTG, the sensor-assay potency score (higher = more potent) is -1.46.

Consider ATAGTTTGACAAAACTTGTAGA, for which the sensor-assay potency score (higher = more potent) is -0.39.

TTTCCATCCATGACCAACTTTT returned a sensor-assay potency score (higher = more potent) of -0.995.

On to TAGTTTGACAAAACTTGTAGAG, for which the sensor-assay potency score (higher = more potent) was -0.507.

On to AAAACTTGTAGAGAAGTCCAGA, for which the sensor-assay potency score (higher = more potent) was -0.425.

In a further experiment the target is C8B. The description is as above. The settings on record: shRNA.
Sequence TTGTCAGAGAAGTTGCACGGTT had a sensor-assay potency score (higher = more potent) of -0.544.

Turning to AACACAGTCTTCGACTTCCTTG, the sensor-assay potency score (higher = more potent) is -0.726.

TTAACTTTGATGATGGCTGGGT came in with a sensor-assay potency score (higher = more potent) of 0.335.
